# Only some compounds are listed: those with a hit (about 8.7% of all), similar ones and a draw of the others.
# 12-LOX inh – ALOX12 (human) lipoxygenase inhibition; P18054; AID 1671190; Potency, µM (doses to about 108 µM), usual class: inhibitors; purified 12hLO, xylenol orange hydroperoxide absorbance; hit rate 1.1% among 580,000
#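 Hydroperoxide product was detected by ferrous iron/xylenol orange as the 573 to 405 nm absorbance ratio. Arachidonic acid at 40 uM (final) was turned over for 30 min at room temperature by 150 nM human 12hLO, pH 7.0 Hepes buffer, after 15 min compound preincubation.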
# BAZ2B inh – BAZ2B (human) inhibition; AID 504333; AlphaScreen BAZ2B-H3K14Ac peptide displacement; Q9UIF8; Potency, µM (highest dose often 114 µM), most hits filed as inhibitors; hit rate 4.4% among 360,000; also: nearly all actives have a fitted effect of over 60% in size
#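 AlphaScreen displacement: compounds (up to 110uM) incubated 30 min at room temperature with a preformed 50 nM BAZ2B/50 nM biotinylated H3K14Ac peptide complex in PBS pH 7.4 with Tween-20. Donor and acceptor beads at 10 ug/mL final added, 20 min light-protected before reading.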
# Sfp PPTase inh – inhibitors of Bacillus subtilis Sfp phosphopantetheinyl transferase | Q9F4F7 | Biochemical Sfp PPTase activity, qHTS | Potency, µM, hits mostly inhibitors | hit rate 3.5% among 310,000 | AID 1490;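 also: the enzyme is Sfp with the accession as filed and its product quenches rhodamine fluorescence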
#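 Compounds were incubated with enzyme (final 15 nM) for 15 min at room temperature before substrate addition started the reaction. Fluorescence at 525 nm excitation, 598 nm emission was recorded immediately and after 30 minutes.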
# JMJD2A Tudor inh – JMJD2A Tudor domain (human) inhibition; AlphaScreen JMJD2A-Tudor / H3K4me3 peptide binding; Potency, µM (highest dose often 114 µM), most hits filed as inhibitors; O75164; AID 504339; hit rate 4.4% among 390,000; also: nearly all actives have a fitted effect of over 50% in size
# G9a block – inhibitors of human histone lysine methyltransferase G9a | Q96KQ7 | hit rate 8.8% among 350,000 | G9a H3K9 monomethylation, AlphaScreen, 2 h | Potency, µM (top dose mostly 102 µM), most hits filed as inhibitors; also: nearly all actives have a fitted effect of over 75% in size
# Target sequence (Q96KQ7 913-1193 limits assumed): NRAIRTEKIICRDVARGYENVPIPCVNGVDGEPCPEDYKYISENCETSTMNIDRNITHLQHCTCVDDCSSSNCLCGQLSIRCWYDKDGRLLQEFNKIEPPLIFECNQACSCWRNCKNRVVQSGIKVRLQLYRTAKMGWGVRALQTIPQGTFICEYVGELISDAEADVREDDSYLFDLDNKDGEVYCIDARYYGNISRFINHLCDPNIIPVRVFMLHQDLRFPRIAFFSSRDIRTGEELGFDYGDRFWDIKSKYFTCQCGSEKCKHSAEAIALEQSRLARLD
#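 Signal arises when biotinylated H3K9 peptide, once monomethylated, bridges streptavidin donor and antibody-captured acceptor beads. Enzyme at 20 nM was preincubated 15 min with test compounds; peptide 500 nM and SAM 20 uM then reacted for 2 h.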
# HP1b binding inh – blocks HP1-beta chromodomain binding to methylated histone tails; AlphaScreen HP1-beta / biotin-H3K9me3 peptide binding; Potency, µM (titrated, usually from 114 µM), hits mostly inhibitors; hit rate 0.56% among 390,000; AID 540317; also: nearly all actives have a fitted effect of over 70% in size
# Target sequence (P83916 whole entry, looked up): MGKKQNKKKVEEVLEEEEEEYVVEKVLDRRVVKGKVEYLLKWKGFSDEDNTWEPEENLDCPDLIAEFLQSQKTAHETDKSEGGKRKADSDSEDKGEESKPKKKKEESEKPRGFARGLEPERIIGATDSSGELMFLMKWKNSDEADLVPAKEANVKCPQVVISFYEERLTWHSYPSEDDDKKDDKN
#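 HP1-beta protein (50 nM final) preincubated 30 min at room temperature with biotinylated H3(1-18)K9me3 peptide (50 nM) in PBS pH 7.4, 0.01% Tween-20, then compound added for 30 min. AlphaScreen streptavidin donor/nickel chelate acceptor beads (10 ug/mL final), 30 min dark, luminescence read.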
# A number is an active result; – = inactive; ? = inconclusive; · = no result given; [ ] = another dose, or the depositor's remark. Calls follow the shape of the dose curve; as a rule, active = well fitted curve in the direction sought with a large enough effect; inconclusive = small, poorly fitted or top-dose-only effect, or another doubt; inactive = no such curve, though single readings can be large; an effect the other way counts as inactive or inconclusive.
SMILES,12-LOX inh,BAZ2B inh,Sfp PPTase inh,JMJD2A Tudor inh,G9a block,HP1b binding inh
CCC(=O)Nc1ccc2c(c1)ncn2-c1ccccc1,–,–,–,–,–,–
O=C(NNc1nc(-c2ccccc2)cs1)c1ccccc1,–,–,45µM,?,?,–
Cc1noc(C)c1CC(=O)N1CCCn2cc(-c3ccccc3)nc21,–,·,·,·,·,·
CCC[C@H]1CN(CCCOc2ccc(C(N)=O)cc2)C[C@@H]1NC(C)=O,–,·,·,·,·,·
Cc1cccc(C)c1Nc1c(-c2ccccc2F)nc2cccc(C)n12,–,?,·,50µM,18µM,?
CN1CCN(CCNC(=O)c2ccc3c(c2)N(S(=O)(=O)c2ccccc2F)CC3)CC1,–,·,·,·,·,·
Cc1ccccc1Cn1nc(C)c(NC(=O)NC2CCCC2)c1C,–,·,·,·,·,·
O=C1C=CC(=O)N1c1ccccn1,–,·,·,89µM,·,?
CCN(c1ccc(-c2csc(C3CC3)n2)cc1)S(C)(=O)=O,–,·,·,·,·,·
CC(C)(C)c1ccc(C(=O)NC(=S)NNC(=O)c2cccs2)cc1,39.8µM,–,–,?,39.8µM,–
Cc1ccc(C(=O)OC2=C(C(=O)c3ccccc3)N(C)S(=O)(=O)c3ccccc32)cc1,–,–,·,?,?,–
C=CCn1c(SCC(=O)c2ccc(O)c(O)c2)nnc1-c1cccc(Cl)c1,?,50µM,·,?,–[0.501 µM],–
Cc1c(C(=O)Oc2cc(N)n(S(C)(=O)=O)n2)cccc1[N+](=O)[O-],–,?,–,–,16µM,–
CC(C)n1c(O)c(N=NC(=O)c2ccccc2NS(=O)(=O)c2cccs2)c2ccccc21,–,?,–,14.1µM,–,–
O=C(Nc1nc2ccc(OC(F)F)cc2s1)c1ccccc1Cl,–,·,·,·,·,·
Cc1ccc(OCC(=O)OC2=C(C(=O)c3ccccc3)N(C)S(=O)(=O)c3ccccc32)cc1,?,–,·,?,20µM,–
CCOC(=O)[C@H](CCc1ccccc1)N[C@@H](C)C(=O)N1[C@H](C(=O)O)C[C@H]2CCC[C@@H]21,·,·,–,·,–[12.7 µM],·
CCC(C)Sc1nc(O)cc(=O)[nH]1 (stereo unspecified),–,–,–,–,–,–
O=C(COc1ccc(Cl)cc1)Nc1cccc2cccnc12,–,·,·,·,·,·
Cc1ccc(-c2nnn(CC(=O)N(Cc3cccs3)C(C(=O)NC(C)(C)C)c3ccco3)n2)o1 (stereo unspecified),–,–,?,–,18µM,–
CN(C)c1ccc(NS(=O)(=O)c2cccc(Cl)c2)cc1,?,45µM,–,32µM,?,?
CC(C)(C)c1cc(C(c2cccnc2)N2CCN(CCO)CC2)cc(C(C)(C)C)c1O (stereo unspecified),?,50µM,20µM,32µM,10µM,?
Cc1cc(O)c(Oc2cc(C)cc(O)c2O)c(O)c1,?,?,5.01µM,39.8µM,0.891µM,?
Cc1nnsc1C(=O)N1CCCC(Nc2ccc(C(C)C)cc2)C1 (stereo unspecified),–,–,–,–,?,–
COc1ccccc1NC(=O)c1c(NCc2ccc(C)o2)sc2c1CCC(C)C2 (stereo unspecified),–,–,·,?,8.9µM,–
SMILES,12-LOX inh,BAZ2B inh,Sfp PPTase inh,JMJD2A Tudor inh,G9a block,HP1b binding inh
COc1ccccc1OCCCCN1CCN(C(c2ccccc2)c2ccccc2)CC1,?,?,–,?,–,?
CC1=C[C@@H](CNC(=O)c2cnccn2)[C@H](C(C)C)C[C@H]1CC(=O)N1CCOCC1,–,·,·,·,·,·
O=c1cc(-c2ccccc2)oc2cc(O)ccc12,–,·,–,–,·,–
C[C@H](NC(=O)c1nc[nH]c1C(=O)NCCCCCN)C(=O)OCc1ccccc1,–,50µM,·,45µM,–[2.33 µM],–
Cc1sc2nc(CSc3cccc(C(F)(F)F)c3)[nH]c(=O)c2c1C,–,–,–,?,–,–
CN1CCN(C(=O)c2c(O)c3cccc4c3n(c2=O)CCC4)CC1,?,·,–,–,14.1µM,–
Cc1cc(F)ccc1NS(=O)(=O)c1cccc2nsnc12,–,–,–,–,–,–
CCOC(=O)CSc1nc2c(c(=O)[nH]c(=O)n2C)n1Cc1ccccc1Cl,–,·,·,·,·,·
CN(C)/C=C\C(=C/C(=O)C(F)(F)F)Nc1ccccc1Oc1ccccc1,–,–,44.7µM,?,–,–
CCOc1ccccc1NC(=O)CCn1cnc2c1c(=O)n(C)c(=O)n2C,–,·,·,·,·,·
N#C/C(=C/c1ccc(OC(F)F)cc1)c1ccc(C(F)(F)F)cn1,–,·,·,·,·,·
CC(=O)NN=C1CCC(C(C)(C)C)CC1 (stereo unspecified),–,·,·,·,·,·
O=C1C2C3C=CC(C2C(=O)N1c1ccc(O)cc1)C1C2C(=O)N(c4ccc(O)cc4)C(=O)C2C31 (stereo unspecified),–,–,–,–,50.1µM,–
O=C(O)c1cc(S(=O)(=O)NC(Cc2c[nH]c3ccccc23)C(=O)O)ccc1Cl (stereo unspecified),–,–,–,–,44.7µM,–
O=C(O)CNC(=O)C(F)(F)C(F)(F)Cl,–,·,·,·,·,·
COc1ccc(CN(CC2CCCO2)S(=O)(=O)c2ccc(-n3cnnn3)c(OC)c2)cc1 (stereo unspecified),–,–,–,–,–,–
Cc1nc(N2CCCC2)ncc1C(=O)N1CCN(c2ccc(Cl)cc2)CC1,–,79µM,·,–,–,–
CC(C)CN=CC1=C(O)c2ccccc2C1=O,–,–,–,–,–,–
O=C1C=C(N2CCCCC2)c2ccccc2C1=O,–,·,·,–,·,?
Cc1nc2ccc(NC(=O)/C=C/C(=O)O)cc2nc1C,?,–,–,–,–,–
Cc1cc(-c2csc(Nc3ccccn3)n2)ccc1F,?,–,–,–,–,–
O=C(CSc1cn(CC(=O)N2CCCCC2)c2ccccc12)NCC1CCCO1 (stereo unspecified),–,–,–,50.1µM,–,–
COc1ccc(N=C(NN)c2ccc3ccccc3n2)cc1,?,?,–,–,8.91µM,–
COc1cc(=O)n2c(c1C(=O)Nc1ccc(C)cc1F)CCCC2,–,·,·,·,·,·
COc1ccc(Nc2nc(N)nc(CSC(=S)N3CCCCC3)n2)cc1,–,71µM,–,?,?,–
CC(c1ccccc1)N1C(=O)/C(=C/c2ccncc2)SC1=S (stereo unspecified),?,15.8µM,–,15.8µM,28.2µM,?
CN(CC(=O)Nc1ccc(Cl)cc1)CC(=O)Nc1cccc(Br)c1,–,–,–,–,45µM,–
O=C(Nc1cc(F)ccc1F)c1cnn2c(C(F)F)cc(-c3ccccc3)nc12,–,–,·,–,–,–
Cc1cccc(OCCCCCNCCO)c1,–,–,–,–,–,–

# Source: PubChem BioAssay (National Center for Advancing Translational Sciences (NCATS))
